Measured values reported in PubChem BioAssay (EPA / NIEHS).
Calls of active or inactive are those of the source. The calls were made as follows: active = hit-call score of the fitted dose curve at least 0.9, where 1 is the maximum; inactive = score below 0.9.

Key:
[1] = IUF_NPC1b_proliferation_BrdU_72hr: Leibniz Research Institute for Environmental Medicine (IUF) 72-hour Neural Progenitor Cell Bromodeoxyuridine (BrdU) Proliferation Assay (NPC1b) (AID 2284207)
Method in brief: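 Luminescent BrdU ELISA measured DNA synthesis during the last 16 h of a 72 h exposure of primary human neural progenitor spheres grown with EGF and FGF. Signal was fitted relative to DMSO controls.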

[2] = IUF_NPC1a_proliferation_area_72hr: Leibniz Research Institute for Environmental Medicine (IUF) 72-hour Neural Progenitor Cell Proliferation Area Assay (NPC1a) (AID 2284208)
Method in brief: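 Single 0.25–0.35 mm human fetal neural progenitor spheres in proliferation medium with EGF and FGF, exposed 72 h from plating without renewal at 37C, pH 7.2-7.6. Sphere area growth measured by automated phase-contrast imaging, relative to DMSO.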

[3] = IUF_NPC1_viability_72hr: Viability Assessment at 72 hours in the Leibniz Research Institute for Environmental Medicine (IUF) Neural Progenitor Cell Proliferation Assay (NPC1) (AID 2284209)
Method in brief: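 Spheres of primary human neural progenitors were plated singly in proliferation medium and treated for 72 h. Mitochondrial reduction of resazurin was then measured by fluorescence and analysed against DMSO controls.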

[4] = CCTE_Mundy_HCI_Cortical_Synap_Neur_Matur_NeuriteSpotCountPerNeuriteLength: CCTE's Synaptogenesis and Neurite Maturation Assay in rat cortical cells for Neurite Spot Count per Neurite Length, Mundy Lab (AID 2284210)
Method in brief: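 Read-out: synaptophysin puncta counted along MAP2-stained neurites, normalised to neurite length, by automated high-content imaging. Rat cortical cells; AraC DIV 5; chemical dosing DIV 7; termination DIV 12. DMSO baseline.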

[5] = CCTE_Mundy_HCI_Cortical_Synap_Neur_Matur_BPCount: CCTE's Synaptogenesis and Neurite Maturation Assay in rat cortical cells for Branch Point Count, Mundy Lab (AID 2284211)
Method in brief: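 HCI read-out of branch points from MAP2/synaptophysin/Hoechst immunofluorescence; rat cortical cultures, AraC DIV 5, dosing DIV 7, fixed DIV 12; fit in positive direction vs DMSO baseline.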

[6] = CCTE_Mundy_HCI_Cortical_NOG_NeuriteCount: CCTE's Neurite Outgrowth Assay in rat cortical cells for Neurite Count, Mundy Lab (AID 2284212);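 also: cells fixed about two days after chemical exposure began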
Method in brief: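 Rat cortical primary cells; compound added 2 h post-plating, 1/10 dilution of working solution. Anti-betaIII-tubulin/AF488 ICC; ArrayScan neurite count vs DMSO.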

[7] = CCTE_Mundy_HCI_Cortical_NOG_NeuriteLength: CCTE's Neurite Outgrowth Assay in rat cortical cells for Neurite Length, Mundy Lab (AID 2284213);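 as to AC50: neurites imaged about 48 to 50 h after chemical exposure began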
Method in brief: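 First, rat primary cortical cells were plated and, 2 h later, given test chemical as a 1/10 dilution. Finally, βIII-tubulin immunostaining enabled automated imaging of neurite length.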

[8] = CCTE_Mundy_HCI_Cortical_Synap_Neur_Matur_NeuriteLength: CCTE's Synaptogenesis and Neurite Maturation Assay in rat cortical cells for Neurite Length, Mundy Lab (AID 2284214)
Method in brief: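 Cultures of rat primary cortical cells received chemical at DIV 7 and were fixed at DIV 12, after glial arrest with AraC at DIV 5. Neurite length was measured by automated imaging of MAP2 immunofluorescence.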

[9] = CCTE_Mundy_HCI_Cortical_Synap_Neur_Matur_NeuriteSpotCountPerNeuron: CCTE's Synaptogenesis and Neurite Maturation Assay in rat cortical cells for Neurite Spot Count per Neuron Count, Mundy Lab (AID 2284215)
Method in brief: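 Rat primary cortical cultures given AraC at DIV 5, dosed from DIV 7 to DIV 12 with media change. Fixed, stained for MAP2, synaptophysin and Hoechst; neurite-associated synaptophysin puncta per neuron quantified by high-content imaging versus DMSO.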

[10] = TAMU_PeakParms_SingleDonor1434_Chronotropy: Texas A&M University (TAMU) 1.5-hr Human Induced Pluripotent Stem Cell (iPSC)-derived Cardiomyocytes Calcium (Ca+2) Flux Assay for Cardiotoxicity: Chronotropy (changes in peak frequency) (AID 2284217); details: actives raise or lower the signal
Method in brief: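 iPSC-derived cardiomyocytes (single donor 1434) dosed at 0.2, 1, 10 and 100 uM in 0.5% DMSO for 1.5 h at 37C; Ca2+ dye fluorescence gave average beat frequency. Zero-beat points removed; bidirectional fit versus DMSO, POD as EC05.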

Measured: AC50

OCC(O)CO
not listed: [10]
inactive: all other assays above

COC(=O)[C@H]1[C@H]2C[C@@H]3c4[nH]c5cc(OC)ccc5c4CCN3C[C@H]2C[C@@H](OC(=O)c2cc(OC)c(OC)c(OC)c2)[C@@H]1OC
inactive: [10]

O=C1NC(=O)C(c2ccccc2)(c2ccccc2)N1
not listed: [5] | [6] | [10]
inactive: all other assays above

CN(C)CCCN1c2ccccc2Sc2ccc(Cl)cc21
active: [1] 4.53 µM | [2] 11.8 µM | [3] 18.8 µM | [4] 28.4 µM | [5] 12.8 µM | [7] 10.7 µM | [8] 12.8 µM | [9] 11.8 µM

O=C(O)CC(O)(CC(=O)O)C(=O)O
inactive: [10]

CCc1nc(N)nc(N)c1-c1ccc(Cl)cc1
inactive: [10]

CC(=O)CC(c1ccccc1)c1c(O)c2ccccc2oc1=O (stereo not drawn)
not listed: [10]
inactive: all other assays above

Cc1occc(=O)c1O
inactive: [10]

Nc1nc(=S)c2[nH]cnc2[nH]1
active: [10] 89.6 µM
